Measured values published in PubChem BioAssay AID1159580 (chemical genetic matrix, 2015).
The whole screen tested about 5,500 compounds, of which about 2,000 (36%) were called active. Not shown: some 18% with an inconclusive outcome. No stated cut-off is given here; in the data, active means normalized growth mostly below about 0.91 (no sharp cut-off); inconclusive means no clear call, values can overlap the other calls; inactive means mostly above about 0.92. The list shows a part of the results.

Assay: chemical genetic growth profiling, strain panel (AID 1159580);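 further: tested at 20 µM; growth read once vehicle control cultures reached saturation at 30 °C; 1 = growth at the plate median or of vehicle wells; lower values mean less growth of the strain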
Settings: S. cerevisiae deletion strains, growth OD

Measured: normalized growth

COc1ccccc1N1CCN(CCN2C(=O)CC3(CCCC3)CC2=O)CC1
inactive: locus YER002W, strain NOP16, hits give low values 0.998 | locus YMR263W, strain SAP30, hits give low values 1 | locus YMR307W, strain GAS1, hits give low values 0.989 | locus YNL128W, strain TEP1, hits give low values 0.988 | locus YNL175C, strain NOP13, hits give low values 0.991 | locus YNL197C, strain WHI3, hits give low values 0.999 | locus YNL224C, strain SQS1, hits give low values 1 | locus YOR083W, strain WHI5 (second series), hits give low values 0.999 | locus YPL055C, strain LGE1, hits give low values 1 | locus YPL241C, strain CIN2, hits give low values 1.01
